# The list is not random: actives were taken first. Their share in the collection is about 19%.
# IL-1B inflam inh – qHTS for Inhibitors of Inflammasome Signaling: IL-1-beta AlphaLISA Primary Screen; THP-1 LPS/ATP IL-1B secretion, AlphaLISA, 16 h; active compounds read low; activity change, % at 57.5 µM; 360,000 compounds, 4.7% hits; AID 743279, 2014; in the data active = activity change below about -50%; inconclusive = mostly about -30% to -49%
#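 Secreted IL-1B measured by AlphaLISA bead assay after 16 h compound exposure of THP-1 cells; compounds (final up to 57.5 uM) added 1 h before LPS (250 ng/mL) and ATP (1.25 mM) stimulation; lower signal means less secretion.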
# TDP1 cell noCPT – qHTS for Inhibitors of human tyrosyl-DNA phosphodiesterase 1 (TDP1): qHTS in cells in absence of CPT | DT40 Tdp1-/- hTDP1 cells, no CPT, ATP luminescence, 48 h | Potency, µM (titrated, usually from 46.2 µM), without a hit: at the highest dose activity change, negative = growth inhibition, most hits filed as inhibitors | 420,000 compounds, 15% hits | AID 686978, 2013; note: potency is the fitted concentration of half-maximal effect; nearly all actives have a fitted effect of over 55% in size
#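 Readout: luminescence from CellTiter-Glo after 30 min in the dark at RT. Cells: DT40 Tdp1-/- with stable hTDP1, 400/well. Exposure: compounds alone, ≥48 hr, 37 °C.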
# TDP1 cell CPT – qHTS for Inhibitors of human tyrosyl-DNA phosphodiesterase 1 (TDP1): qHTS in cells in presence of CPT; chicken DT40 Tdp1-/-;hTDP1 cells + 20 nM CPT, ATP luminescence, 48 h; Potency, µM (titrated, usually from 46.2 µM), inactives show at the top dose activity change, negative = growth inhibition, usual class: inhibitors; 420,000 compounds, 12% hits; AID 686979, 2013; note: potency is the fitted concentration of half-maximal effect; nearly all actives have a fitted effect of over 55% in size
#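 Chicken DT40 Tdp1-/- cells stably complemented with human TDP1 were seeded at 400 cells/well in medium containing 20 nM camptothecin, exposed to pin-transferred compounds, and grown at 37 °C for at least 48 hr. Viability was read as ATP luminescence.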
# HT1080 IDH1KD tx – qHTS for induction of synthetic lethality in tumor cells producing 2HG: qHTS for the HT-1080-IDH1KD cell line; HT-1080 IDH1 knockdown viability, ATP luminescence, 48 h; Potency, µM (top dose mostly 46.1 µM), without a hit: at the highest dose activity, negative = toxicity, usual class: cytotoxic; 360,000 compounds, 2% hits;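 note: potency is the fitted concentration of half-maximal effect; 0% = DMSO wells and -100% = cell-free medium wells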
#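 After a 2 h attachment period, IDH1KD HT-1080 cells took pin-transferred compound for 48 h at 37 °C; ATP-based luminescence after 10 min room-temperature reagent incubation reported viability.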
# HT1080NT lethal – qHTS for induction of synthetic lethality in tumor cells producing 2HG: qHTS for the HT-1080-NT fibrosarcoma cell line. HT-1080-NT fibrosarcoma viability, CellTiter-Glo ATP luminescence, 48 h. Potency, µM (series often up to 46.1 µM), inactives show top-dose activity, negative = less viability, most hits filed as cytotoxic. 360,000 compounds, 1.6% hits. AID 686970, 2013;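 note: NT is the 2HG producing partner of a matched IDH1 knockdown line; potency is the fitted concentration of half-maximal effect; 0% = DMSO-treated cells and -100% = media-only wells without cells; nearly all actives have a fitted effect of over 55% in size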
#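 Viability of the 2HG-overproducing fibrosarcoma line after 48 hours of compound exposure at 37 degrees C was determined by luminescence with CellTiter-Glo, and concentration-effect curves were then fitted and categorized.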
# Active calls of the source: *; ? = inconclusive; nt = not tested or not shown; [ ] = remark or other dose. Unless noted, calls come from the whole dose curve; as a rule, active = well fitted curve in the direction sought with a large enough effect; inconclusive = small, poorly fitted or top-dose-only effect, or another doubt; inactive = no such curve, though single readings can be large; an effect the other way counts as inactive or inconclusive. Unless noted, % is set by controls: 0 for no effect and ±100 for the full control effect.
SMILES,IL-1B inflam inh,TDP1 cell noCPT,TDP1 cell CPT,HT1080 IDH1KD tx,HT1080NT lethal
CCCCc1ccc(NC(=O)CSc2nc(=O)n(CCN(CC)CC)c3c2CCCC3)cc1,-78*,23µM*,?,?,?
COc1ccc(CN(C)C(=O)/C=C/c2ccc(S(=O)(=O)N3CCOCC3)cc2)cc1F,-14,21µM*,16µM*,0%,2%
NC(=O)CSc1cn(Cc2cccc(F)c2)c2ccccc12,-8,?,13µM*,-10%,-23%
CCCCOc1cccc(/C=N/NC(=O)c2csc(C)c2C)c1,?,23µM*,?,-21%,-17%
C[C@]12CCC(=O)C=C1CC[C@@H]1C2[C@@H](O)C[C@@]2(C)[C@H]1CC[C@]2(O)C(=O)CO (stereo partly specified),nt,?,1%,nt,nt
Nc1cc2c(cc1C(=O)c1ccc(Cl)cc1)OCCO2,-2,0%,0%,-24%,5%
O=C1CC(N2CCCCCC2)C(=O)N1c1ccc2c(c1)OCO2 (stereo unspecified),-6,6.3µM*,3.7µM*,?,?
O=C(Nc1nc2ccc(F)cc2s1)c1nc(S(=O)(=O)Cc2ccccc2)ncc1Cl,nt,2.3µM*,2.3µM*,nt,nt
Cc1cc(Cl)c2oc(C(=O)N(C)Cc3nccn3C)c(C)c2c1,-16,7.3µM*,16µM*,-2%,0%
Cc1ccc(OCC(=O)Nc2ccc3c(c2)nc(CCN2CCCCC2)n3C)cc1,-61*,?,?,6%,12%
CCOC(=O)c1c(C)oc2ccc(NS(=O)(=O)c3ccc(C(=O)O)cc3)cc12,9,-8%,20%,11%,9%
Cc1cccc(NC(=S)NC2CCCC2)c1,29,15µM*,?,27%,19%
CCC1=[N+](C)CCn2c(C)ccc21,17,-25%,-7%,0%,0%
COc1ccc(-c2cn3nc(SCC(=O)Nc4cccc(C)c4C)ccc3n2)cc1,nt,?,15µM*,nt,nt
Cc1cc(C)c2nc(NC(=O)c3ccc(OCC4CCCO4)cc3)sc2c1 (stereo unspecified),-16,21µM*,?,?,0%
Cc1cccc(C)c1NC(=O)c1cc(S(=O)(=O)N2CCCc3ccccc32)ccc1F,nt,4.1µM*,10µM*,nt,nt
CN(CC(=O)Nc1ccc(Cl)cc1)C(=O)c1cccc(S(=O)(=O)N2CCN(Cc3ccccc3)CC2)c1,?,5.2µM*,5.8µM*,-24%,-2%
COc1ccc(-n2c(=O)c(CCC(=O)N(C)Cc3cccs3)nc3ccccc32)cc1,-9,?,?,10%,6%
Cc1nc(N)sc1C(=O)Nc1ccccc1,7,?,?,-2%[9.24 µM],-23%
CC(=O)c1cccc(NS(=O)(=O)c2ccc3[nH]c4c(c3c2)CCCCC4)c1,nt,16µM*,21µM*,nt,nt
O=C(CC1CCCC1)Nc1ccc(Br)cc1,-56*,-14%,-1%,-15%,1%
Cc1cc2c3c(c1)C1(C(=O)N3C(C)(C)CC2C)C(C#N)=C(N)OC2=C1C(=O)CC(C)(C)C2 (stereo unspecified),-16,?,-24%,-9%,-6%
CCOC(=O)c1ccc(N2C(=O)c3n[nH]c(-c4cccs4)c3C2c2ccc(C(C)C)cc2)cc1 (stereo unspecified),nt,16µM*,?,nt,nt
CCOC(=O)[C@]12CCC=C1N(CCC1=CCCCC1)C(=O)[C@H](CC(=O)NCC1CCCCC1)C2,0,?,23µM*,?,-11%
Cc1ccc(CSc2[nH]c(=O)ncc2C)cc1,-3,-17%,-10%,0%,-5%
SMILES,IL-1B inflam inh,TDP1 cell noCPT,TDP1 cell CPT,HT1080 IDH1KD tx,HT1080NT lethal
CC(C)(C)c1ccc(OC(=O)Cn2c(C(F)(F)F)nc3ccccc32)cc1,7,-18%,-6%,7%,5%
CCOC(=O)c1c(C)[nH]c(CCC(=O)Nc2ccccc2C(=O)OC)c1C,nt,23µM*,?,nt,nt
Cc1ccc(N2CCN(C(=O)c3c(C)oc4ncnc(N5CCOCC5)c34)CC2)c(C)c1,nt,-27%,?,nt,nt
Cc1ccc2cc(CN(CCN(C)C)C(=S)Nc3ccccc3)c(=O)[nH]c2c1C,-85*,21µM*,?,-9%,-16%
CN(C)CCN(C(=O)c1ccc(S(=O)(=O)N(C)c2ccccc2)cc1)c1nc2ccc(Cl)cc2s1,-15,-2%,?,?,-29%
COc1ccc(N=Nc2nc(-c3ccccc3)c(-c3ccccc3)[nH]2)cc1,?,16µM*,?,-2%,-9%
COc1ccc(/C=C/c2nc3ccccc3n2C)cc1,-73*,8.2µM*,9.2µM*,4.6µM*,5.2µM*
CCNc1nc(NC(C)C)nc(N(C#N)CCOc2ccccc2)n1,-14,23µM*,23µM*,-24%,-18%
NC1=NC(c2ccccc2C(F)(F)F)N(c2ccc(F)c(Cl)c2)C(N)=N1 (stereo unspecified),0,4.1µM*,21µM*,-13%,-6%
Cc1nn(C(=O)c2ccc3c(c2)OCO3)c(N)c1-c1ccccc1,-9,-22%,-9%,5%,?
O=C(NCCc1cccnc1)C1CCC(=O)N(Cc2ccc(Cl)cc2)C1 (stereo unspecified),2,19%,3%,4%,3%
Cc1nc2c(nnn2Cc2ccccc2Cl)c(=O)[nH]1,11,-25%,-6%,10%,12%
COc1ccccc1NS(=O)(=O)c1cccc(C(=O)NCC2(N3CCCCC3)CCCCC2)c1,-6,-22%,-20%,-8%,-14%
Cc1ccccc1C(=O)Nc1cccc(C(=O)OCc2cc(=O)n3c(C)csc3n2)c1,nt,?,-109%,nt,nt
CN(Cc1ccon1)C(=O)c1cnn(-c2ncc3c(n2)-c2ccccc2CCC3)c1C1CC1,nt,?,-2%[9.04 µM],nt,nt
O=C(NC1CCN(Cc2ccccc2)CC1)c1cc(S(=O)(=O)N2CCOCC2)ccc1Cl,0,-26%,?,-1%,0%
CC(C)(CO)NC(=O)c1ccc2c(c1)C(=O)c1ccccc1-2,-28,18µM*,-19%,8%,7%
COC(=O)c1cc2oc3ccccc3c2n1Cc1c(C)cc(C)cc1C,nt,-2%,-3%,nt,nt
O=C(NCCN1CCN(Cc2ccccc2)CC1)c1ccc(CS(=O)(=O)c2ccc(Br)cc2)o1,-17,?,?,-7%,-2%
COc1ccc(N2CCN(c3ccc(NC(=O)NN)cc3)CC2)cc1,?,-27%,-2%,0%,11%

# Bioassay records as filed in PubChem BioAssay.
